This is an account of results in PubChem BioAssay (NCI).

Structures are written as SMILES. This is part of a sample that, as a whole, favours compounds with a hit. Of some 83,000 tested, about 20% had one in any assay.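 For each line, cells grew in 96-well plates with the test compound present at a single concentration for 48 hours.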 Values without a mark were called inactive. Activity calls are given as the source filed them. Rule for the calls: active = growth percent below 10; inactive = the rest.

The experiment has as its system MDA-MB-468 breast. The experiment can be described thus: NCI-60 one-dose screen, 48 h (100 = growth as untreated, 0 = no growth, -100 = all killed). Particulars: 10 µM unless noted.
For `c1csc(-c2cnc3nonc3n2)c1`, the growth is 67.5%.
Take `C=C(OC(C)=O)c1ccccc1`: the growth is 103%.
Then `COC(=O)[C@]12CC[C@@H](C)[C@H](C)[C@@H]1C1=CC[C@@H]3[C@@]4(C)C[C@@H](OC(=O)/C=C/c5ccccc5)[C@H](O)[C@@](C)(CO)[C@@H]4[C@H](O)C[C@@]3(C)[C@]1(C)CC2`, with -19.2% (active).
As to `O=C1c2ccccc2OC=C(c2ccccc2)N1CCCCNc1ccc(F)cc1`, the growth was 76.3%.
Then `Cc1cc(-c2cc(OC(=O)c3ccccc3)ccc2Cl)cc2nnc(Nc3ccc(OCCN4CCCC4)cc3)nc12`, with 84.3%.
The figure for `COc1ccc(/C=C/c2c(C(=O)/C=C/c3ccc(Cl)cc3)c(C)nc3ccccc23)cc1` is 34.7%; for `O=CNc1cc(Cl)cc(Cl)c1` it is 103%; for `NC(=N\N=C/Cc1ccccc1)/C(N)=N\N=C\Cc1ccccc1` it is 112%.
Then `Cc1c(-c2ccc(C3CCCCC3)cc2)nc2ccc(F)cc2c1C(=O)O`, with 74.4%.
As to `N/N=C(/Cc1ccccc1)NNC(N)=S`, the growth was 115%.
Then `CC(C)(C)[Si](C)(C)OC1[C@@H](O[Si](C)(C)C(C)(C)C)[C@@H](CNC(=O)NC(=O)NC(=O)CI)O[C@H]1n1cnc2c(NC(=O)Nc3ccccc3)ncnc21` (stereo not given in full), with 75.5%.
Turning to `Cc1cccc2nnc(-c3ccccc3)n12`, the growth was 106%.
Consider `O=c1c2cccc3c(N4CCOCC4)ccc(c32)c2nc3ccccc3n12`, for which the growth was -63.5% (active).
The figure for `O=[N+]([O-])c1ccc(Sc2ncccn2)c([N+](=O)[O-])c1` is 5.95% (active); for `Cc1c(Cl)cccc1NC(=O)CN1CCOCC1` it is 107%.
Then `O=c1[nH]c(=O)n(Cc2ccc(F)cc2)cc1F`, with 102% [50 µM]; and `COC(=O)c1cccnc1`, with 97.7%.
Regarding `O=S1(=O)OC(c2ccc(O)c(Cl)c2)(c2ccc(O)c(Cl)c2)c2ccccc21`, the growth is 114%.
The figure for `O=S(=O)(O)c1cccnc1` is 124%; for `CCN1/C(=C/C=C/c2n(-c3ccccc3)c3ccc(-c4nc5ccccc5s4)cc3[n+]2CC)N(c2ccccc2)c2ccc(-c3nc4ccccc4s3)cc21` it is 8.94% (active); for `O=c1c2c(=NCCN3CCCC3)cc3c(=O)n(CCCN4CCOCC4)c(=O)c4ccc(c(O)n1CCCN1CCOCC1)c2c4-3` it is -49.4% (active).
Consider `CC[C@@H](C)[C@H](NC(=O)Cn1cc(CNC(=O)[C@@H](NC(=O)OCc2ccccc2)C(C)C)nn1)C(=O)O`, for which the growth was 98.5%.
On to `Cn1c(SCC(=O)c2ccc(F)cc2)nc2ccccc2c1=O`, for which the growth is 79.4%.
The figure for `C=CCS(C)(=O)=O` is 95.9%.
The figure for `O=S(=O)(NCCNc1nccc(-c2c(-c3ccc(F)cc3)nc3sccn23)n1)c1ccc(F)cc1` is 52.1%.
With `O=C(O)c1ccccc1C(=O)OC1CCCC2CCCC21` (stereo not given), the growth is 102%.
Then `Clc1ccc(CNc2ccc3nc(CCC4CCCCC4)[nH]c3c2)cc1`, with -43.5% (active).
The figure for `O=C(N/N=C\c1ccccc1O)C1CC1` is 102%; for `C=C(CNCCO)[C@@H]1CC[C@]2(CO)CC[C@]3(C)[C@H](CC[C@@H]4[C@@]5(C)CCC(NCCO)C(C)(C)[C@@H]5CC[C@]43C)[C@@H]12` (stereo not given in full) it is 51%.
The figure for `c1ccc2nc(Cn3c[n+](Cc4ccc5ccccc5n4)c4ccccc43)ccc2c1` is -19.3% (active); for `CC(C)(C)NC(C1=CC(C)(C)c2ccccc2C1=O)c1ccccc1` (stereo not given) it is -100% (active); for `CCN(CC)C(=O)/C=C(/C)c1ccccc1` it is 87.6%.
Take `O=C1c2ccccc2CCc2ccccc21`: the growth was 95.2%.
Then `C/C(=N\Nc1ccc(Cl)cn1)c1ccc2ccccc2n1`, with -20.3% (active); and `COc1ccc(/C=N/NC(=O)CN2CCN(c3cc4c(cc3F)c(=O)c(C(=O)O)cn4C3CC3)CC2)cc1O`, with 101%; and `C[C@H]1[C@H]2C3=CC[C@@H]4[C@@]5(C)C/C(=C/c6ccco6)C(=O)C(C)(C)[C@@H]5CC[C@@]4(C)[C@]3(C)CC[C@@]2(C(=O)N2CCOCC2)CC[C@@H]1C`, with 59.5%.
As to `Cc1ccc(C(=O)Nc2cccc(C(F)(F)F)c2)cc1Nc1nc(-c2cnccn2)nc2c1cnn2C`, the growth was 104%.
On to `O=C1c2ccccc2C(=O)c2c(N=Nc3[nH]c(=S)[nH]c3O)cccc21`, for which the growth was -4.9% (active).
As for `COc1cc2cc(Oc3ccc(NC(=O)Nc4ccccc4)cc3)c(C)nc2cc1OCCN1CCCCC1`, the growth was 79.5%.
Then `Cc1ccc[n+](CCC(N)=O)c1`, with 108%.
